In the library only some 6.8% were active in any assay of this set; here they are far more common.
KB-V1 cytotox: KB-V1 MDR subline cytotoxicity; KB-V1 MDR cells viability, CellTiter-Glo, 72 h; Potency, µM (top dose mostly 46.1 µM), actives largely listed as cytotoxic; hit rate 3.4% among 400,000; AID 1347076; note: % is set by controls: 0 for no effect and ±100 for the full control effect; nearly all actives have a fitted effect of over 60% in size
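KB-V1 MDR subline cells in DMEM (phenol-red free, 10% FBS) exposed to compounds in qHTS concentration series for 72 h at 37 degrees C. Viability read by CellTiter-Glo luminescence; concentration-effect curves fitted after normalization and correction.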
SW480 rerep: DNA re-replication induction in SW480 cells | Potency, µM (top dose mostly 46.1 µM), without a hit: at the highest dose re-replication activation, usual class: activators | hit rate 1.8% among 340,000 | SW480 DNA re-replication, Hoechst DNA content imaging, 48 h; note: % of control where 0% means no effect; nearly all actives have a fitted effect of over 55% in size
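Per well, 250 cells were exposed to pinned compound for 48 hr. Nuclear DNA was visualised with Hoechst (40 min, 37 C) and total object intensity recorded by fluorescence scanning.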
KB-3-1 tox: kills parental KB-3-1 adenocarcinoma cells; KB-3-1 viability, CellTiter-Glo ATP luminescence, 72 h; hit rate 1.4% among 400,000; Potency, µM (top dose mostly 46.1 µM), hits mostly cytotoxic; note: % is set by controls: 0 for no effect and ±100 for the full control effect; nearly all actives have a fitted effect of over 60% in size
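Cytotoxicity measured as CellTiter-Glo luminescence after 72 h at 37 C. Compound titrations were pinned onto drug-naive KB-3-1 parental adenocarcinoma cells grown in DMEM with 10% FBS, and normalized data fitted to concentration-response curves.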
PTAP TSG101 blk: blocks PTAP/TSG101 interaction to inhibit HIV-1 budding; Potency, µM (top dose mostly 115 µM), for the others: at the top dose activity change, negative = inhibition, most hits filed as inhibitors; 340,000 tested, under 10 active; Fluorescence polarization, FITC-PTAP peptide / Tsg101 binding; Q99816; active = well fitted inhibition curve with a large enough effect in the main read-out, with a control signal flat, not every such curve was filed as active; inconclusive = small, poorly fitted or top-dose-only effect, or effect the other way, or a change in a side signal; inactive = no such curve, though single readings can be large or run the other way; note: % of control where 0% means no effect
Target sequence (Q99816 whole entry, looked up): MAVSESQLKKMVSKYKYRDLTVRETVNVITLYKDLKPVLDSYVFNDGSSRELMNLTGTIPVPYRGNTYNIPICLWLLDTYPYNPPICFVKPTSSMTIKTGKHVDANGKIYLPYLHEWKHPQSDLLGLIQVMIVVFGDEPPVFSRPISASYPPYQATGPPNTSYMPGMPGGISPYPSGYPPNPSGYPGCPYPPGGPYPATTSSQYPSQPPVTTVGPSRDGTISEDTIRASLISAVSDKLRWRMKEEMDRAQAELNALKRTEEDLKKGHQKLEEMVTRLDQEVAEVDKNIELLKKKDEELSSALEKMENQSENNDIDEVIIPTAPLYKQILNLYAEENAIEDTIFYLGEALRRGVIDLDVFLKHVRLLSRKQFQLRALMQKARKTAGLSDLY
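Fluorescence polarization binding of Tsg101 binding domain (10 uM final) to FITC-labeled PTAP peptide (50 nM final) in HEPES pH 7.5 buffer with NaCl, Tween 20, EDTA, TCEP. Compounds added before peptide; binding 20 min at RT.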
MCF10A rereplic: induces DNA re-replication in MCF 10a normal breast cells; MCF 10A DNA re-replication, Hoechst nuclear intensity, 48 h; Potency, µM (highest dose often 46.1 µM), for the others: top-dose activity, positive = re-replication, usual class: activators; hit rate 2.9% among 350,000; note: % of control where 0% means no effect; nearly all actives have a fitted effect of over 50% in size
PINK1 expr mod: changes PINK1 expression. PINK1 immunofluorescence, high-content cytometry, 24 h. Potency, µM (highest dose often 76.6 µM), for the others: at the highest dose activation (PINK1 increase), most hits filed as activators. hit rate 0.2% among 410,000; active = well fitted activation curve with a large enough effect; inconclusive = small, poorly fitted or top-dose-only effect; cell line not stated here; note: % of control where 0% means no effect; nearly all actives have a fitted effect of over 65% in size
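Decision-based qHTS: stable cells, 24 h exposure to five compound concentrations, CCCP as control. Fixed cells stained for PINK1 plus nuclear, mitochondrial and cell markers, cytometer read.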
Active calls of the source: *; i = inactive; ? = inconclusive; / = no result given; [ ] = remark or other dose. Unless noted, calls come from the whole dose curve; as a rule, active = well fitted curve in the direction sought with a large enough effect; inconclusive = small, poorly fitted or top-dose-only effect, or another doubt; inactive = no such curve, though single readings can be large; an effect the other way counts as inactive or inconclusive. Potency is the fitted concentration of half-maximal effect.

SMILES	KB-V1 cytotox	SW480 rerep	KB-3-1 tox	PTAP TSG101 blk	MCF10A rereplic	PINK1 expr mod
COc1cc(=O)n2c(c1C(=O)NC(C)c1ccco1)CCN(Cc1ccccc1Cl)CC2 (stereo not given)	/	/	/	/	/	-1%
O=C(CCc1nc(-c2ccccc2)no1)NC1CCCCC1	21µM*	-13%	i	0%	-4%	-2%[38.3 µM]
Cc1ccc(NC(=O)CN2CCSc3ccc(S(=O)(=O)N4CCCC4)cc32)cc1C	10µM*	/	?	/	/	2%
CN(C(=O)CCl)C1CCCc2ccccc21 (stereo not given)	?	2.3µM*	5.8µM*	-1%	?	-2%
CC(=O)c1ccc(NC(=O)NCCc2c[nH]c3ccccc23)cc1	i	/	i	/	/	-1%
CCCc1nc(-c2ccc(-c3ccc(F)cc3)cc2)no1	21µM*	-4%	i	1%	-1%	-2%
Cc1cc[n+]2cc(-c3cccc([N+](=O)[O-])c3)c(-c3cccc([N+](=O)[O-])c3)cc2c1	i	2.6µM*	i	0%	-2%	0%
O=C(N/N=C/c1cc(Br)c(O)c(Br)c1O)c1cccnc1	i	?	?	-1%	12%	0%
COc1cccc(OC)c1CN1CCC2(CCC(CNC(=O)c3ccccc3)O2)CC1 (stereo not given)	/	/	/	/	/	0%
N#Cc1c(-c2ccc(F)cc2)cc(-c2ccccc2)nc1SCC(=O)NCC(=O)O	i	16µM*	i	-15%	-4%	5%
CCc1ccccc1OCC(=O)Nc1ccc(N2CCCC2)cc1C	i	?	i	2%	1%	28µM*
CN1CCN(CC(O)COc2ccc(C34CC5CC(CC(C5)C3)C4)cc2)CC1 (stereo not given)	?	?	?	3%	15µM*	-2%
CCc1ccc(-n2nc3ccc(NC(=O)c4ccc(C#N)cc4F)cc3n2)cc1	i	/	i	/	/	1%
Cc1c(C(=O)NCc2cccc([N+](=O)[O-])c2)sc(=O)n1Cc1ccc(F)cc1	?	/	i	/	/	1%
O=C(/C=C/c1ccccc1)Nc1ccc(Br)cn1	i	5.8µM*	5.2µM*	-3%	2.1µM*	5%
CC(=O)Nc1ccc(NC(=O)C2Cc3c(-c4ccco4)ccnc3O2)cc1 (stereo not given)	i	/	i	/	/	4%
O=C(c1c(F)cccc1F)N1CCCC(c2nc(-c3ccc(Cl)cc3)no2)C1 (stereo not given)	?	-10%	18µM*	-5%	?	2%
O=C(NCCc1ccc2c(c1)OCCO2)c1cc(S(=O)(=O)N2CCCC2)ccc1Br	21µM*	-7%	?	-2%	-2%	0%
O=C1C=CC(=O)C(CNc2ccc(C(=O)OCc3ccccc3)cc2)=C1	21µM*	?	21µM*	-2%	?	10%
Cn1c(NCc2ccccc2F)nc2ccccc21	i	/	i	/	/	1%
CCC1=NN(C(=O)Cc2ccccc2)C(O)(c2ccncc2)C1 (stereo not given)	i	0%	i	3%	-4%	0%
CC1=C(/C=C/C(C)=C\C=C\C(C)=C\C=C\C=C(C)\C=C\C=C(C)\C=C\C2=C(C)C[C@@H](O)CC2(C)C)C(C)(C)C[C@H](O)C1	/	12%	/	/	?	/
Cc1ccc(NC(=O)C2CCCN(S(=O)(=O)c3cccc4nonc34)C2)cc1 (stereo not given)	i	0%	i	-10%	-7%	14%
O=C(Nc1ccc2oc(-c3ccc4ccccc4c3)nc2c1)c1ccc2c(c1)OCCO2	2.6µM*	?	i	1%	12%	?
Cc1ccc2c(n1)sc1c(-c3ccccc3)c(C#N)c(N)nc12	i	7.3µM*	i	-5%	5µM*	8%
SMILES	KB-V1 cytotox	SW480 rerep	KB-3-1 tox	PTAP TSG101 blk	MCF10A rereplic	PINK1 expr mod
Oc1ccc(/C=N/Nc2cc(N3CCCC3)nc(N3CCCC3)n2)cc1	i	-7%	i	-3%	-7%	1%[38.3 µM]
O=C(Nc1nc(NC(=O)c2ccco2)n(-c2ccccc2)n1)c1ccccc1	4.1µM*	-4%	16µM*	-12%	?	16%[38.3 µM]
Cc1ccc(C(=O)Nc2nc3n(n2)C(c2ccc(F)cc2)C=C(c2ccccc2)N3)cc1 (stereo not given)	i	/	i	/	/	3%
O=C(c1ccccc1)N1N=C(c2ccccc2)CC1c1ccc2nccnc2c1 (stereo not given)	7.3µM*	0%	i	-1%	15%	1%
COC(=O)C1=CN(c2ccc(OC)cc2)C=C(C(=O)OC)C1c1cccc(F)c1	i	24%	i	0%	1%	2%
C=CCn1c(C)c(/C=C/c2cc[n+](C)cc2)c2ccccc21	i	15µM*	2.3µM*	?	?	?
O=S1(=O)N=C(Oc2cccc(C(F)(F)F)c2)c2ccccc21	i	/	?	/	/	/
Cc1ccc(Cn2ccsc2=NC(=O)COC(=O)c2ccc(NC(=O)CC#N)cc2)cc1	i	-44%	?	0%	17%	2%
COc1ccc(C(=O)COC(=O)C(CCSC)NS(=O)(=O)c2ccc(Cl)cc2)cc1 (stereo not given)	23µM*	-79%	i	-1%	8%	-2%
Cc1nc(C)c(-c2ccc(SCC(=O)Nc3ccc(Br)cc3)nn2)s1	/	/	/	/	/	0%
CCc1nnc(SCC(=O)Nc2cc(Cl)c(OC)cc2OC)c2cc3oc(C)cc3n12	i	/	i	/	/	0%
COc1ccc(-c2cc(C3CCN(c4cc(Cl)nc(N)n4)CC3)[nH]n2)cc1	i	19%	?	-5%	?	-3%[38.3 µM]
CCc1nnc(SCc2ccc(F)cc2Cl)c2cc3sc(C)cc3n12	/	/	/	/	/	0%
Cc1ccc(C)c(S(=O)(=O)N2CCN(c3nc(-c4cccnc4)nc4ccccc34)CC2)c1	i	-2%	?	4%	0.65µM*	3%
CN(C)CCNc1nc2sc3c(c2c(=O)n1CCc1ccccc1)CCCCC3	21µM*	18µM*	i	-3%	?	-2%
CCOC(=O)C1=C(CN2CC(C)CC(C)C2)NC(=O)NC1c1ccc2c(c1)OCO2 (stereo not given)	18µM*	?	i	-7%	-14%	1%
CCc1ccc(C2CC(=O)Nc3c2c(=O)n(C)c2ncnn32)cc1 (stereo not given)	?	/	i	/	/	-1%
Cc1oc(-c2cccc(NC(=O)c3ccccn3)c2)nc1CNC(=O)c1cc(F)c(F)cc1F	/	/	/	/	/	-1%
O=C(N/N=C/c1ccccc1O)c1cc[n+]([O-])cc1	i	26µM*	i	-1%	?	-1%
CC(=O)c1cccc(NC(=O)c2nc3ccccc3nc2N2CCCCC2)c1	i	/	?	/	/	1%
Cc1ccc(NS(=O)(=O)c2cc(C(=O)O)ccc2Cl)cc1	?	-2%	i	-8%	12%	2%
